Only some compounds are listed: those with a hit (about 4.2% of all), similar ones and a draw of the others.
Mito fusion yeast – qHTS Assay for Small Molecule Inhibitors of Mitochondrial Division or Activators of Mitochondrial Fusion; actives 0.23% (n = 320,000); Potency, µM (doses to about 46.1 µM), hits mostly activators; S. cerevisiae fusion-defective mutant growth rescue, CellTiterGlo 48 h; further: nearly all actives have a fitted effect of over 45% in size
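S. cerevisiae fusion-defective temperature-sensitive mutants (e.g. fzo1-1, mgm1-5) grown 48 h at 37C in YPEG (ethanol/glycerol non-fermentable) medium with 23 nl compound per well; growth rescue read as CellTiterGlo luminescence.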
MCF10A rereplic – A quantitative high throughput screen for small molecules that induce DNA re-replication in MCF 10a normal breast cells | actives 2.9% (n = 350,000) | MCF 10A DNA re-replication, Hoechst nuclear intensity, 48 h | Potency, µM (top dose mostly 46.1 µM), actives largely listed as activators; further: nearly all actives have a fitted effect of over 50% in size
AT treatment – qHTS Assay for Identifying a Potential Treatment of Ataxia-Telangiectasia; F2112 A-T fibroblasts, KAP-1 phosphorylation AlphaLISA; neocarzinostatin DNA damage 30 min before lysis; Potency, µM (titrated, usually from 57.5 µM), most hits filed as activators; actives 0.19% (n = 320,000); AID 485349, 2010; further: nearly all actives have a fitted effect of over 45% in size
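hTERT-immortalized A-T patient fibroblasts (F2112), 500 cells/well in OPTI-MEM, 1% FBS, got compounds for 60 min, then NCS for 30 min at 37C. Lysates were then assayed for phospho-KAP-1 by AlphaLISA (anti-pKAP1 donor, anti-KAP1 acceptor beads), 6 hr at 25C.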
SW480 rereplic – A quantitative high throughput screen for small molecules that induce DNA re-replication in SW480 colon adenocarcinoma cells; AID 624297, 2012; actives 1.8% (n = 340,000); SW480 DNA re-replication, Hoechst DNA content imaging, 48 h; Potency, µM (top dose mostly 46.1 µM), usual class: activators; further: nearly all actives have a fitted effect of over 55% in size
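Cells (250 per well) received 23 nL compound or DMSO by pin tool and were kept 48 hr at 37 C, 5% CO2. Nuclei were then stained with Hoechst for 40 min and scanned for DNA content.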
a7 integrin act – qHTS for Activators of Integrin-Mediated Alleviation for Muscular Dystrophy. alpha7betagal myoblasts, beta-gal FDG fluorescence, 48 h. Potency, µM (titrated, usually from 38.3 µM), actives largely listed as activators. actives 0.064% (n = 350,000). AID 624291, 2012; further: nearly all actives have a fitted effect of over 60% in size
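Alpha7betagal+/- myoblasts (passage 13) were plated 16-24 hr, then exposed to compounds (1:260 dilution of DMSO stock) for 48 hours at 37C. After MPER lysis, β-galactosidase reporter activity was read as FDG fluorescence (ex 480/em 540) after 30 minutes.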
Large screens that a line does not name were inactive. The call rests on the fitted dose curve; in most records, active means well fitted activation curve with a large enough effect; inconclusive means small, poorly fitted or top-dose-only effect; inactive means no such curve, though single readings can be large or run the other way.

O=C(CSc1ncnc2c1cnn2-c1ccccc1)Nc1ccc2c(c1)OCO2	MCF10A rereplic 14.6µM
C[C@@H]1COC(=O)[C@H](Cc2ccc(F)cc2)CC/C=C/C[C@@H](CC(=O)N[C@@H](CO)Cc2ccccc2)C(=O)N1	SW480 rereplic inconclusive (no result: Mito fusion yeast)
CCOC(=O)C(C)Oc1cccc2c(=O)n(CC(=O)NCc3ccc4c(c3)OCO4)ccc12 (stereo not drawn)	MCF10A rereplic 6.5µM, SW480 rereplic 4.1µM (no result: Mito fusion yeast)
CC(=O)N1CCN(Cc2nc3cc([N+](=O)[O-])ccc3n2C)CC1	SW480 rereplic 2.9µM
Cc1cccc(Cn2c(-c3ccc[nH]c3=O)nc3ccccc32)c1	none
COc1ccc(Cl)cc1NC(=S)NCCSc1ccc(C)cc1	MCF10A rereplic 23µM
CCC(CO)Oc1cc(NCc2ccc(C)c(C)c2)c2ncn(C(C)C)c2c1 (stereo not drawn)	MCF10A rereplic 15µM, SW480 rereplic 5.2µM (no result: Mito fusion yeast)
CN1CCN(CC(=O)Nc2ccccc2Oc2ccccc2)CC1	none
Cc1ccccc1CSCc1nc2ccccc2[nH]1	none
O=C(NCCc1ccc(F)cc1)c1coc(=O)c(Br)c1	MCF10A rereplic 4.1µM
C[C@H]1CN(S(=O)(=O)c2ccc3c(c2)OCCO3)CCN1S(=O)(=O)c1c(F)cccc1F	none (no result: Mito fusion yeast, a7 integrin act)
CC(C)NC(=O)NC(=O)CSc1nnc(COc2ccccc2F)n1C(C)C1CC2CCC1C2 (stereo not drawn)	MCF10A rereplic 13µM, SW480 rereplic inconclusive
N#C/C(=C\c1ccccc1OCc1ccc(C(=O)O)cc1)C(=O)Nc1ccc(O)cc1	MCF10A rereplic 23µM
c1ccc(OCCOCCN2CCN(C(c3ccccc3)c3ccccc3)CC2)cc1	MCF10A rereplic inconclusive, SW480 rereplic 8.2µM
CCCCN(CC)CCNC(=O)c1cc2c(-c3ccc(Cl)cc3)nn(C)c2s1	MCF10A rereplic 18µM, SW480 rereplic inconclusive
C=C(C)C(=O)OC1(C(F)(F)F)Oc2cc(C)ccc2NC1=O (stereo not drawn)	MCF10A rereplic 16µM, SW480 rereplic inconclusive
CC(=O)NC(c1ccco1)c1ccc2cccnc2c1O (stereo not drawn)	MCF10A rereplic inconclusive, SW480 rereplic 3.3µM
c1cc2c(cc1CN1CCN(C3CCCCCC3)CC1)OCO2	none
Cc1ccc(S(=O)(=O)N(C)C)cc1NC(=S)NC(C)CCCC(C)C (stereo not drawn)	MCF10A rereplic inconclusive
COc1ccc(Nc2nc(N)c([N+](=O)[O-])c(NCCO)n2)cc1	none
CCNC(=S)N(CCO)Cc1cc2cc3c(cc2[nH]c1=O)OCO3	none
COc1ccc(NC(=O)CN(C)S(=O)(=O)c2ccc3nc(C)sc3c2)cc1	none (no result: MCF10A rereplic, AT treatment, SW480 rereplic, a7 integrin act)
Fc1ccc(-c2ncc3ccccn23)cc1	none
O=C(Nc1ccc(F)cc1)c1cccnc1NCCc1ccccc1	Mito fusion yeast 17.8µM
Clc1nc2c(-c3ccccc3)nnn2c2ccccc12	MCF10A rereplic 3.7µM, SW480 rereplic inconclusive
CCCN1C(C)C(C(=O)OCC)=CN(Cc2cccc(I)c2)S1(=O)=O (stereo not drawn)	SW480 rereplic inconclusive (no result: Mito fusion yeast)
CCN(CC)CC(=O)Nc1ccc(/C(C)=N/NC2=NCCN2)cc1	MCF10A rereplic 23µM, SW480 rereplic 18µM
CCOC(=O)C1=C(COC(=O)CCOc2cc(C)ccc2C)NC(=O)NC1C (stereo not drawn)	none
CCC(CO)Oc1cc(NCc2ccncc2)c2ncn(C(C)C)c2c1 (stereo not drawn)	none (no result: Mito fusion yeast)
CCNc1cc2c(cc1O)CCC1C2CCC2(C)C(O)CCC12 (stereo not drawn)	MCF10A rereplic inconclusive, SW480 rereplic inconclusive (no result: Mito fusion yeast, AT treatment)
NC(=O)c1c(N)sc(=S)n1-c1ccccc1	MCF10A rereplic 6.51µM
CC(=O)c1ccc2c3c(cc(C)c2c1)CCCC3	MCF10A rereplic 21µM (no result: Mito fusion yeast, AT treatment)
